# Measurements as given in PubChem BioAssay.
# The source made the active and inactive calls.
# Tests used:
# [1] = test system: PRMT1 (protein arginine N-methyltransferase 1); assay: small molecules binding arginine methyltransferase PRMT1 – biochemical, small-molecule microarray, 635 nm fluorescence, primary screen (AID 1088); settings: higher = more signal;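 also: binding of Prmt1 protein to compounds spotted on small-molecule microarray slides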
# [2] = growth effects on S. cerevisiae YJM789 – YJM789 clinical isolate, OD600, 24 h, basal, primary screen (AID 1089); settings: higher = more signal, called active from +8 up or from −8 down;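 also: growth of clinical yeast isolate S. cerevisiae YJM 789 seeded 1000 cells per well; test concentration not given here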
# [3] = S. pombe growth modifiers, basal conditions – strain 972, OD600, 24 h, no modulator, primary screen (AID 1090);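 also: basal condition with compound alone and no growth modifier present; test concentration not given here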; settings: S. pombe 972 growth, higher = more signal, called active from +8 up or from −8 down
# [4] = budding yeast growth modifiers under rapamycin – strain BY4716, OD600, 96 h, primary screen (AID 1091); also: test concentration not given here; settings: S. cerevisiae BY4716 + rapamycin, higher = more signal, called active from +8 up or from −8 down
# [5] = molecular target: Torsin-1A-interacting protein 2 (Homo sapiens) (UniProt Q8NFQ8); assay: small molecules binding lysate-expressed LULL1 – cell lysate, human LULL1 lysate, 635/667 nm fluorescence, primary screen (AID 1092); settings: small-molecule microarray, hLULL1 lysate binding, 635 nm fluorescence; higher = more signal;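 also: probe is lysate of COS7 cells overexpressing human LULL1; score merges per-feature 667 nm fluorescence with signal-to-noise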
# Sequence of Torsin-1A-interacting protein 2 (Homo sapiens) (Q8NFQ8 whole entry, looked up): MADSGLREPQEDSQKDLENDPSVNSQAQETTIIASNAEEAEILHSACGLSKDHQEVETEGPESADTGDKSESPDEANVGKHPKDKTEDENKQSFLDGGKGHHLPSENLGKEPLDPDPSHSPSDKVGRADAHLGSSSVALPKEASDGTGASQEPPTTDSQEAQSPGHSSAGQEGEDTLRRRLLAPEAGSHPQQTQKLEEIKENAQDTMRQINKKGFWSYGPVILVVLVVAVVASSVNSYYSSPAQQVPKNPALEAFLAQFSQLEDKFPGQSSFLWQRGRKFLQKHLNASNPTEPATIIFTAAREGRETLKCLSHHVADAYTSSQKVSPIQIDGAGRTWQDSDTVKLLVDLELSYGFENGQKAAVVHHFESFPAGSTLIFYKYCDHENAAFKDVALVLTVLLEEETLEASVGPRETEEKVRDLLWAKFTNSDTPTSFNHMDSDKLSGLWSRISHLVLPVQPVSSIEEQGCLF
# [6] = optical density change of DRC41 E. coli – strain DRC41, OD650, 24 h, E. coli filamentation project, primary screen (AID 1093);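 also: MC1000 strain lacking acrAB efflux and sulA so SOS filamentation is blocked; test concentration not given here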; settings: E. coli DRC41 growth, higher = more signal, called active from +8 up or from −8 down
# [7] = probe aLefty2 binding to arrayed compounds – biochemical, biotinylated probe, 635/667 nm fluorescence, primary screen (AID 1094); settings: small-molecule microarray, higher = more signal;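 also: score merges spot fluorescence near 667 nm with spot signal-to-noise ratio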
# [8] = test system: Noggin (protein binding on small-molecule microarray); assay: small molecules binding Noggin protein – biochemical, 635/667 nm fluorescence, primary screen (AID 1095); settings: 635 nm fluorescence, higher = more signal;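 also: score merges 667 nm feature fluorescence with signal to noise over triplicate slides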
# [9] = molecular target: Neurogenic locus notch homolog protein 3 (Homo sapiens) (UniProt Q9UM47); assay: small molecules binding NOTCH3 protein – biochemical, 635/667 nm fluorescence, primary screen (AID 1096); settings: small-molecule microarray, 635 nm fluorescence, higher = more signal
# Sequence of Neurogenic locus notch homolog protein 3 (Homo sapiens) (Q9UM47 whole entry, looked up): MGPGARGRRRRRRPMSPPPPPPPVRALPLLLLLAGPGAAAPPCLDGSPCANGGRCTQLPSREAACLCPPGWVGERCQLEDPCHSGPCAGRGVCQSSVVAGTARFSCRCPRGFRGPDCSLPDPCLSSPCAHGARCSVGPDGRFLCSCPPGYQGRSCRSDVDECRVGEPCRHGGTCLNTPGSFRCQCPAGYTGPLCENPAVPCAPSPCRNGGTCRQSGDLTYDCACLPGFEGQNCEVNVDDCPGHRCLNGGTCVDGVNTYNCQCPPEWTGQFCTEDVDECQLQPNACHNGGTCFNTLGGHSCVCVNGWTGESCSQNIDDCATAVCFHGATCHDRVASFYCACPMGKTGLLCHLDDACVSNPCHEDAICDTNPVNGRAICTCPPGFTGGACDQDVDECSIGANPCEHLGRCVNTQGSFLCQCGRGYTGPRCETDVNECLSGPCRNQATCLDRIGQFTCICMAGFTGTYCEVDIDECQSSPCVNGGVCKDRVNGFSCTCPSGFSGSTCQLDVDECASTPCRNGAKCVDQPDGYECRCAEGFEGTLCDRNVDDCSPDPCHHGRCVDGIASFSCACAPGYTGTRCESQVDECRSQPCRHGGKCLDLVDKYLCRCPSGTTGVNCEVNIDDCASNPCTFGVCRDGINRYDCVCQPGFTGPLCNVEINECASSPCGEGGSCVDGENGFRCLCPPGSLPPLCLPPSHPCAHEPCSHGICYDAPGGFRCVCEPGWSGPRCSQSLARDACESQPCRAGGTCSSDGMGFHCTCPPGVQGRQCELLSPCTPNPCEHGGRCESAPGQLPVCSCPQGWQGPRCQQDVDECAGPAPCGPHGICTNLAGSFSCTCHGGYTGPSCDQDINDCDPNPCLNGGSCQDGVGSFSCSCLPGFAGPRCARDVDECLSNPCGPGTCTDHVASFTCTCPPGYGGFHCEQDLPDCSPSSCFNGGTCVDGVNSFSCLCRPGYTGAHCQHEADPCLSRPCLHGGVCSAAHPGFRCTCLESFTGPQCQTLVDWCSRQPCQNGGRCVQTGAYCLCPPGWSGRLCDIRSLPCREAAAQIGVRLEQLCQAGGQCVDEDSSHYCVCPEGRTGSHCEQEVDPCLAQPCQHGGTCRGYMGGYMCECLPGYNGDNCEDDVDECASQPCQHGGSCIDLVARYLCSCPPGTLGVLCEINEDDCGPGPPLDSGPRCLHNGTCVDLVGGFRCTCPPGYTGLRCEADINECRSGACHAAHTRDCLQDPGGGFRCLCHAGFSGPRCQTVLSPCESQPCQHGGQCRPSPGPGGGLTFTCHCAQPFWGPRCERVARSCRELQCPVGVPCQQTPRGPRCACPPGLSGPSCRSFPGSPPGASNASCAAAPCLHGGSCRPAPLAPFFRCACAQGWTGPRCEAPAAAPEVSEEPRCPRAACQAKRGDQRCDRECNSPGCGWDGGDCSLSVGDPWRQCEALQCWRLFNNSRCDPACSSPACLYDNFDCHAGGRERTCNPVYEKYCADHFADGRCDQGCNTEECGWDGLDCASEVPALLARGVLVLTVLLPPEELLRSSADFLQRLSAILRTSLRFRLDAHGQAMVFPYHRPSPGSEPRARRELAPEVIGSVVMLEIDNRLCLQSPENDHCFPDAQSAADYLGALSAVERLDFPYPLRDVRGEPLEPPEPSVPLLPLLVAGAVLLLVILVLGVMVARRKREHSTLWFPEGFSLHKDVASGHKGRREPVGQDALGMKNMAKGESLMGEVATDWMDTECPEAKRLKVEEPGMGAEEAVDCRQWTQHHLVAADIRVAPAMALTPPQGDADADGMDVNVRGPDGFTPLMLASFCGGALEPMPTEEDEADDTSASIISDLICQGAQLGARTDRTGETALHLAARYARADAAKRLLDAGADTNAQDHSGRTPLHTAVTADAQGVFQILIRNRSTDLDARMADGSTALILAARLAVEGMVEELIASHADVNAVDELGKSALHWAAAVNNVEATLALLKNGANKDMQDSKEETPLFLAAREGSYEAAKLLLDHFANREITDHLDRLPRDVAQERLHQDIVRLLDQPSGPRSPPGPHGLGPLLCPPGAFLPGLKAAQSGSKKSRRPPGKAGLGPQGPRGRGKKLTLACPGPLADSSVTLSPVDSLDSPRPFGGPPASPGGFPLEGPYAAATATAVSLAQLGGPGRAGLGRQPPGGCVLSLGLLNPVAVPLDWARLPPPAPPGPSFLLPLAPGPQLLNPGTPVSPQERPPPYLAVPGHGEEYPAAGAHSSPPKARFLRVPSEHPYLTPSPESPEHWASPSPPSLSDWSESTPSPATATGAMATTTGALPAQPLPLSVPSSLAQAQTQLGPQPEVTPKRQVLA
# [10] = probe aEGFR binding to arrayed compounds – biochemical, biotinylated probe, 635/667 nm fluorescence, primary screen (AID 1097); settings: small-molecule microarray, higher = more signal;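 also: probe is a biotinylated anti-EGFR antibody binding compounds printed on slides; score combines fluorescence near 667 nm and signal to noise of each spot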
# [11] = test system: Plasmodium falciparum Sir2 (PF13_0152, Sir2A); assay: Plasmodium falciparum Sir2A binding compounds – biochemical, small-molecule microarray, 635 nm fluorescence, primary screen (AID 1098); settings: fluorescence 635 nm, higher = more signal;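 also: score merges spot fluorescence intensity with its signal-to-noise ratio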
# [12] = probe aDKK1 binding to arrayed compounds – biochemical, biotinylated probe, 635/667 nm fluorescence, primary screen (AID 1099); settings: small-molecule microarray, higher = more signal;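 also: score merges 667nm spot fluorescence with signal to noise across triplicate slides; reference of the scale not given here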
# [13] = probe aCHRDL2 binding to arrayed compounds – biochemical, biotinylated probe, 635/667 nm fluorescence, primary screen (AID 1100); settings: small-molecule microarray, higher = more signal
# [14] = change in splice reporter luminescence, either direction, cell-based, HEK293, spliceosome inhibition project, primary screen (AID 1101); settings: HEK293 splicing luciferase reporter, 24 h, higher = more signal, called active from +8 up or from −8 down;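 also: HEK293 cells carrying a splicing-competent luciferase reporter gene; test concentration not given here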
# [15] = molecular target: Fibroblast growth factor 10 (Homo sapiens) (UniProt O15520); assay: compounds binding fibroblast growth factor 10 – biochemical, small-molecule microarray, 635 nm fluorescence, primary screen (AID 1102); settings: FGF10 binding, fluorescence 635 nm, higher = more signal
# Sequence of Fibroblast growth factor 10 (Homo sapiens) (O15520 whole entry, looked up): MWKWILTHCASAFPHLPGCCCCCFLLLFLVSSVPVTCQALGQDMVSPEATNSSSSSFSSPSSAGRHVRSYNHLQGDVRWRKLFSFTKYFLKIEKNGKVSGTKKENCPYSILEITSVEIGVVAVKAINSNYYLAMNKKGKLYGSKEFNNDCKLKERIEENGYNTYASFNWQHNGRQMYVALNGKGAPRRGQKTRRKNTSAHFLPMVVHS
# [16] = test system: glycogen synthase kinase-3 (GSK3A per assay name; protocol says GSK3B); assay: compounds binding glycogen synthase kinase-3 – biochemical, small-molecule microarray, 635 nm fluorescence, GSK3A, primary screen (AID 1103); settings: fluorescence 635 nm, higher = more signal; also: the record names both GSK3A and GSK3B
# [17] = molecular target: Epidermal growth factor receptor (Homo sapiens) (UniProt P00533); assay: compounds binding epidermal growth factor receptor – biochemical, small-molecule microarray, 635 nm fluorescence, primary screen (AID 1104); settings: EGFR binding, higher = more signal;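 also: score merges 667 nm emission intensity with spot signal to noise over triplicate slides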
# Sequence of Epidermal growth factor receptor (Homo sapiens) (P00533 whole entry, looked up): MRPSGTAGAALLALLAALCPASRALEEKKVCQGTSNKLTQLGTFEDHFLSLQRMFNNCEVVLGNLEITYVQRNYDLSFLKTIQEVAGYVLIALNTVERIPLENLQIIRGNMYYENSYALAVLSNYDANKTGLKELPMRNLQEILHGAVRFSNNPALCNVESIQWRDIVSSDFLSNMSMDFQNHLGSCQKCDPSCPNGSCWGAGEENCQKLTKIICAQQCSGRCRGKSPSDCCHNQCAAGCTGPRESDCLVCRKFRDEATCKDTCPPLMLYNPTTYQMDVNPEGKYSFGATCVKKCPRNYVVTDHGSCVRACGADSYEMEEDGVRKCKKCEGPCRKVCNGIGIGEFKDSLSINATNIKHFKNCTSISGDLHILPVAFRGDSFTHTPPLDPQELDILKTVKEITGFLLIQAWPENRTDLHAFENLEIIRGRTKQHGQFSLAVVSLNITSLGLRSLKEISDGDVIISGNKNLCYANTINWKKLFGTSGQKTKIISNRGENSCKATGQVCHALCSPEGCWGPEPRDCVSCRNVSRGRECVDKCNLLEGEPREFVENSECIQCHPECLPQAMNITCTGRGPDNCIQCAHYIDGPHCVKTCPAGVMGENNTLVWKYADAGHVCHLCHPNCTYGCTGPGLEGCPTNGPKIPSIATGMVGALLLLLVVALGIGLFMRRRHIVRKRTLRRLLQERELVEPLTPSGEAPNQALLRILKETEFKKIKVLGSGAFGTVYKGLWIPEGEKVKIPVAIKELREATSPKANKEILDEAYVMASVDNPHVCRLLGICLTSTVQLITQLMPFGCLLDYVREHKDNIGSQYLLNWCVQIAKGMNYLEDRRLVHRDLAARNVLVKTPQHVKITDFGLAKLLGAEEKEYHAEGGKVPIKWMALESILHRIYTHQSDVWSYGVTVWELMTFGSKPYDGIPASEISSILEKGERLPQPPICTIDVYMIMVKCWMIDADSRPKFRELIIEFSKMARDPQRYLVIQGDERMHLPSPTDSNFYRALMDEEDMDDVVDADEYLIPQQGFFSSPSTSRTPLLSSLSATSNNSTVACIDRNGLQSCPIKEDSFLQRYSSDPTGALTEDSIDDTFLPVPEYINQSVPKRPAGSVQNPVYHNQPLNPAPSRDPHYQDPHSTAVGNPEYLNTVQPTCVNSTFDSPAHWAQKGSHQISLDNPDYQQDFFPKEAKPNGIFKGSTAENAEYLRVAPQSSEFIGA
# [18] = molecular target: Follistatin-related protein 3 (Homo sapiens) (UniProt O95633); assay: compounds binding follistatin-related protein 3 – biochemical, small-molecule microarray, 635 nm fluorescence, primary screen (AID 1105); settings: FSTL3 binding, higher = more signal;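 also: score merges emission near 667 nm and signal to noise per printed spot across three slides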
# Sequence of Follistatin-related protein 3 (Homo sapiens) (O95633 whole entry, looked up): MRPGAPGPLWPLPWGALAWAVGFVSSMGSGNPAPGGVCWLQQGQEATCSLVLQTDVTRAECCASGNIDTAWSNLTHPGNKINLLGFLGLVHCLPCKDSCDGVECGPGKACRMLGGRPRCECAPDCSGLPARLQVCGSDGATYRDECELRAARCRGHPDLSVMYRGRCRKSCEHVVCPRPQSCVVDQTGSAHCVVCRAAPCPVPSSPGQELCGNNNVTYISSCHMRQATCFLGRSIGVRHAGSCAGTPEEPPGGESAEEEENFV
# [19] = molecular target: Dickkopf-related protein 1 (Homo sapiens) (UniProt O94907); assay: small molecules binding DKK1 protein – biochemical, small-molecule microarray, 635 nm fluorescence scan, primary screen (AID 1106); settings: higher = more signal;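 also: score merges emission near 667 nm with signal to noise over three replicate slides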
# Sequence of Dickkopf-related protein 1 (Homo sapiens) (O94907 whole entry, looked up): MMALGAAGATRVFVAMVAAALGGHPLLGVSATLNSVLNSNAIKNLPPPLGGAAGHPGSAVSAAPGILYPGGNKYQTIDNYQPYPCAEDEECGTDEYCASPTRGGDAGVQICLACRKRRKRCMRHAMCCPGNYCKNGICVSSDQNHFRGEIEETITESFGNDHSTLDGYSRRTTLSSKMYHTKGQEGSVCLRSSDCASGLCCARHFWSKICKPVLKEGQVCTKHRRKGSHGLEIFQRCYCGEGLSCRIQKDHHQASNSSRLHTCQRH
# [20] = test system: Inhibin beta A chain (activin A); assay: small molecules binding activin A – biochemical, small-molecule microarray, 635 nm fluorescence scan, primary screen (AID 1107); settings: INHBA, higher = more signal;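 also: mouse activin A protein probed at 4.33 µg/mL on printed slides; score merges bound-protein fluorescence near 667 nm with spot signal-to-noise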
SMILES,composite z-score [1],z-score [2],z-score [3],z-score [4],composite z-score [5],z-score [6],composite z-score [7],composite z-score [8],composite z-score [9],composite z-score [10],composite z-score [11],composite z-score [12],composite z-score [13],z-score [14],composite z-score [15],composite z-score [16],composite z-score [17],composite z-score [18],composite z-score [19],composite z-score [20]
CO[C@H]1COC(=O)CC=C[C@H](C)[C@@H](OC)COC(=O)[C@@H](C)COC(=O)CC=C[C@@H]1C,1.48,0.235 (inactive),-1.41 (inactive),-0.487 (inactive),-0.108,-0.176 (inactive),-0.235,2.04,-0.399,-0.0171,0.567,-0.909,-1.66,0.337 (inactive),0.902,0.709,1.32,1.47,1.3,1.79
CCOC(=O)[C@H](CC(C)C)NC(=O)CCC1CC(OC(=O)NCc2ccc3c(c2)OCO3)CC2(CCCC(COC(=O)NCC(c3ccccc3)c3ccccc3)O2)O1 (stereo not given in full),0.915,0.417 (inactive),0.707 (inactive),0.34 (inactive),1.6,0.344 (inactive),-0.145,0.617,0.79,-0.0177,0.517,-0.445,-0.491,0.907 (inactive),0.685,0.206,-0.519,0.503,0.0925,0.155
C=CC[C@@H]1C=C[C@H](ON=C2[C@H]3CCn4c(=O)n(-c5ccccc5)c(=O)n4[C@H]3[C@H](O)[C@@H]3O[C@H]23)[C@@H](CO)O1,-0.41,0.552 (inactive),0.383 (inactive),1.04 (inactive),-0.114,0.607 (inactive),-0.257,0.308,-0.0701,0.0434,0.482,-0.378,-0.548,0.492 (inactive),0.51,-0.596,0.55,0.485,0.536,0.376
CC(CCN1CCCCc2nc(C)c(C)cc21)=NOC[C@@H](O)COCc1ccco1,1.3,-1.35 (inactive),0.527 (inactive),-0.119 (inactive),-0.58,0.742 (inactive),-0.0042,1.21,0.876,0.592,1.19,-0.286,-1.58,0.44 (inactive),1.26,1.34,1.74,1.52,2,1.79
CCOC(=O)CCN1C(=O)[C@H]2[C@H]3[C@H](O)[C@H](O)CC(=NNC(=O)OCc4ccccc4)[C@@H]3CC[C@H]2C1=O,1.05,-0.662 (inactive),0.279 (inactive),-0.598 (inactive),0.967,0.826 (inactive),-0.23,0.713,1.01,-0.0688,0.205,-0.111,-0.201,0.265 (inactive),0.709,0.323,0.188,0.993,0.516,-0.196
